This is an account of results in PubChem BioAssay (NCATS).

The target in assay [1] is Glucocorticoid receptor (Homo sapiens) (UniProt P04150). Briefly: qHTS assay for small molecule agonists of glucocorticoid receptor signaling (AID 588532; active means well fitted curve in the direction sought with a large enough effect in the signal ratio, with a control signal flat; the % refers to the signal ratio;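 further: 100% = dexamethasone at 0.1 µM and 0% = DMSO only wells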). The following applies: HeLa MMTV-bla, beta-lactamase ratio, agonist, 18 h; stronger effect = higher value; percent of dexamethasone control, DMSO zero. In a few lines: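 Cells were plated and rested 3-5 h at 37 C, compounds were added in titration and incubated 18 h, then CCF4 substrate was loaded for 2 h at RT before reading blue/green fluorescence. EC50 came from Hill-equation fitting.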
Sequence of Glucocorticoid receptor (Homo sapiens) (P04150 whole entry, looked up): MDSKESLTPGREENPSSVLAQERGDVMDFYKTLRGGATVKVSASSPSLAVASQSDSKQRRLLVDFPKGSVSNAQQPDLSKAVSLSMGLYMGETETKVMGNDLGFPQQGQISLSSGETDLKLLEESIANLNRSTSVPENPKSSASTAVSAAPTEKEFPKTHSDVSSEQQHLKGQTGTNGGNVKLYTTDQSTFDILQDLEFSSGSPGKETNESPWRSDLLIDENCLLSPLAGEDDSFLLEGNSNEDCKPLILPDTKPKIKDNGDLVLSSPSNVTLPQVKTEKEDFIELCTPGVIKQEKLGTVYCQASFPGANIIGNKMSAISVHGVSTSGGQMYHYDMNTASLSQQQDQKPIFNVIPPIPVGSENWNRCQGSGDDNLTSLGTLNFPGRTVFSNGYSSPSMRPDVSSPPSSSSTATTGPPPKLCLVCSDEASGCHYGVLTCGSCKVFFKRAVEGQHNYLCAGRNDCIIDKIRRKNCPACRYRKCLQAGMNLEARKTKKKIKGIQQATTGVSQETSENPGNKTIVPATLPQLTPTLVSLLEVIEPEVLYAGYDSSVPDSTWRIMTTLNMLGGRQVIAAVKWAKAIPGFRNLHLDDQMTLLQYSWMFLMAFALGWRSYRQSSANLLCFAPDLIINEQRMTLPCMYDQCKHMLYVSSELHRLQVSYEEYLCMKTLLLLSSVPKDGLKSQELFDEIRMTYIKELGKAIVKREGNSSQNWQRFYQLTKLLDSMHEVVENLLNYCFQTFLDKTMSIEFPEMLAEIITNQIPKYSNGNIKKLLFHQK
For orientation: In qHTS, concentration-response curves come from the screen itself.

Assay [2] shares this target. Description: qHTS assay for small molecule antagonists of glucocorticoid receptor signaling (AID 588533; active means well fitted inhibition curve with a large enough effect in the signal ratio, with a control signal flat, not every such curve was filed as active; the % refers to the signal ratio; further: on the % scale 0 is the no-effect control and ±100 the full control effect). The conditions noted are these: HeLa MMTV-bla, GRE beta-lactamase ratio, antagonist mode, 18 h; series mostly up to 76.8 µM. In a few lines:
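Antagonist-mode qHTS: compound titrations added to GRE-bla HeLa cells, then dexamethasone 2 nM final; 18 h, 37 C. CCF4 FRET fluorescence normalized to dexamethasone and DMSO; IC50 from Hill fit.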

The target of assay [3] is Peroxisome proliferator-activated receptor gamma (Homo sapiens) (UniProt P37231). Briefly: qHTS assay for small molecule agonists of peroxisome proliferator-activated receptor gamma signaling (AID 588536; active means well fitted curve in the direction sought with a large enough effect in the signal ratio, with a control signal flat, not every such curve was filed as active; the % refers to the signal ratio;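 further: 0% = DMSO basal wells and 100% = rosiglitazone at 2 µM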). The conditions noted are these: HEK293 PPARg-UAS-bla, beta-lactamase ratio, 16 h, percent of rosiglitazone response, DMSO as zero; series mostly up to 76.7 µM. In a few lines:
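Beta-lactamase reporter read-out: CCF4 fluorescence (ex 405, em 460/530 nm) after 2 h at RT. HEK293 GeneBLAzer cells were treated for 16 h at 37 C. Hill fits gave EC50 and efficacy versus 2 uM rosiglitazone (100%) and DMSO (0%).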

A short description of assay [4]: qHTS assay for small molecule agonists of retinoid X receptor alpha signaling (AID 588544).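 On activation: 0% = DMSO basal wells and 100% = reference agonist.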 The conditions noted are these: HEK293T RXRa-UAS-bla, beta-lactamase reporter, 18 h; 530 nm emission.
Assay [5] addresses Thyroid hormone receptor beta (Homo sapiens) (UniProt P10828). Briefly: qHTS assay for small molecule agonists of thyroid hormone receptor beta signaling (AID 588545).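 Further: 0% = DMSO only and 100% = 10 nM T3.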 The following applies: TR-UAS-bla GripTite HEK 293, beta-lactamase ratio, agonist mode, 18 h, percent of T3 response, DMSO as zero; series mostly up to 76.7 µM. In a few lines:
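Compounds were tested as agonists in TR-UAS-bla-GripTite HEK 293 cells. After 18 hrs at 37 C, CCF4 substrate was added and fluorescence read after 2 hrs at room temperature.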

A short description of assay [6]: qHTS assay for small molecule antagonists of retinoid X receptor alpha signaling (AID 588546; active means well fitted inhibition curve with a large enough effect in the signal ratio, with a control signal flat, not every such curve was filed as active; the % refers to the signal ratio;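 further: cells stimulated with 9-cis-retinoic acid as agonist; on the % scale 0 is the no-effect control and ±100 the full control effect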). The following applies: HEK293T RXRa-UAS-bla, beta-lactamase ratio, antagonist mode; measured here: W530 green channel, cytotoxicity proxy. The method, boiled down:
(§1)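 Beta-lactamase reporter inhibition, read as CCF4 fluorescence ratio (ex 405, em 460/530 nm) after 2 h at RT. HEK293T UAS-bla cells, 2500/well, were stimulated with 9-cis-RA at 500 or 100 nM final alongside test compound for 18 h at 37 C.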

Assay [7] deals with Retinoic acid receptor RXR-alpha (Homo sapiens) (UniProt P19793). The assay is described as above. The following applies: HEK293T RXRa-UAS-bla, beta-lactamase ratio, antagonist mode. In a few lines: as §1
Sequence of Retinoic acid receptor RXR-alpha (Homo sapiens) (P19793 whole entry, looked up): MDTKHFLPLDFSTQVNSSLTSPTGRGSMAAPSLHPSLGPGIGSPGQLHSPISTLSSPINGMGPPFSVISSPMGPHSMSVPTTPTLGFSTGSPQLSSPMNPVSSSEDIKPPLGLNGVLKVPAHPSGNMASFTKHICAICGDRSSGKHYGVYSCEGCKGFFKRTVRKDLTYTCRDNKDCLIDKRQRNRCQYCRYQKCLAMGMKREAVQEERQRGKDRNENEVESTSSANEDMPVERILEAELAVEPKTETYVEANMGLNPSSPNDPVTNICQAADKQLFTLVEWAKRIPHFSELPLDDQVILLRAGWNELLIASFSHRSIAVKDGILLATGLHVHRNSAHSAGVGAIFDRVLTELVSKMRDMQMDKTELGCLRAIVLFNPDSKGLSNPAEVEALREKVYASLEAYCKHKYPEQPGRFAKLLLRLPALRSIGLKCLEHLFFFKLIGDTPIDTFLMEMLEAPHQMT
For assay [8], the target named is Thyroid hormone receptor beta (Homo sapiens) (UniProt P10828). Briefly: qHTS assay for small molecule antagonists of thyroid hormone receptor beta signaling (AID 588547; active means well fitted inhibition curve with a large enough effect in the signal ratio, with a control signal flat, not every such curve was filed as active; the % refers to the signal ratio;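 further: cells stimulated with 0.4 nM T3 agonist during compound exposure; on the % scale 0 is the no-effect control and ±100 the full control effect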). The conditions noted are these: TR-UAS-bla HEK293, beta-lactamase ratio, antagonist mode, 18 h. The method, boiled down:
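TR-UAS-bla GripTite HEK293 cells in 2% charcoal/dextran FBS medium; compounds 0.59 nM to 92 uM with T3 at 0.4nM final, 18 h at 37 C. Beta-lactamase read by CCF4 fluorescence (460/530 nm); Hill fits gave IC50 and efficacy.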

The target of assay [9] is Voltage-gated inwardly rectifying potassium channel KCNH2 (Homo sapiens) (UniProt Q12809). Briefly: qHTS Assay for Small Molecule Inhibitors of the Human hERG Channel Activity (AID 588834; active means well fitted inhibition curve with a large enough effect;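 further: top concentration of the series differs between compounds; on the % scale 0 is the no-effect control and ±100 the full control effect; lower thallium flux fluorescence means stronger hERG block; nearly all actives have a fitted effect of over 50% in size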). The following applies: U2OS BacMam hERG, FluxOR thallium flux fluorescence; series mostly up to 92.2 µM. In a few lines: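 Homogeneous FluxOR thallium flux assay using hERG-expressing U2OS cells (BacMam). Compound treatment about 10 minutes preceded stimulation; reduced fluorescence taken as channel block.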
Sequence of Voltage-gated inwardly rectifying potassium channel KCNH2 (Homo sapiens) (Q12809 whole entry, looked up): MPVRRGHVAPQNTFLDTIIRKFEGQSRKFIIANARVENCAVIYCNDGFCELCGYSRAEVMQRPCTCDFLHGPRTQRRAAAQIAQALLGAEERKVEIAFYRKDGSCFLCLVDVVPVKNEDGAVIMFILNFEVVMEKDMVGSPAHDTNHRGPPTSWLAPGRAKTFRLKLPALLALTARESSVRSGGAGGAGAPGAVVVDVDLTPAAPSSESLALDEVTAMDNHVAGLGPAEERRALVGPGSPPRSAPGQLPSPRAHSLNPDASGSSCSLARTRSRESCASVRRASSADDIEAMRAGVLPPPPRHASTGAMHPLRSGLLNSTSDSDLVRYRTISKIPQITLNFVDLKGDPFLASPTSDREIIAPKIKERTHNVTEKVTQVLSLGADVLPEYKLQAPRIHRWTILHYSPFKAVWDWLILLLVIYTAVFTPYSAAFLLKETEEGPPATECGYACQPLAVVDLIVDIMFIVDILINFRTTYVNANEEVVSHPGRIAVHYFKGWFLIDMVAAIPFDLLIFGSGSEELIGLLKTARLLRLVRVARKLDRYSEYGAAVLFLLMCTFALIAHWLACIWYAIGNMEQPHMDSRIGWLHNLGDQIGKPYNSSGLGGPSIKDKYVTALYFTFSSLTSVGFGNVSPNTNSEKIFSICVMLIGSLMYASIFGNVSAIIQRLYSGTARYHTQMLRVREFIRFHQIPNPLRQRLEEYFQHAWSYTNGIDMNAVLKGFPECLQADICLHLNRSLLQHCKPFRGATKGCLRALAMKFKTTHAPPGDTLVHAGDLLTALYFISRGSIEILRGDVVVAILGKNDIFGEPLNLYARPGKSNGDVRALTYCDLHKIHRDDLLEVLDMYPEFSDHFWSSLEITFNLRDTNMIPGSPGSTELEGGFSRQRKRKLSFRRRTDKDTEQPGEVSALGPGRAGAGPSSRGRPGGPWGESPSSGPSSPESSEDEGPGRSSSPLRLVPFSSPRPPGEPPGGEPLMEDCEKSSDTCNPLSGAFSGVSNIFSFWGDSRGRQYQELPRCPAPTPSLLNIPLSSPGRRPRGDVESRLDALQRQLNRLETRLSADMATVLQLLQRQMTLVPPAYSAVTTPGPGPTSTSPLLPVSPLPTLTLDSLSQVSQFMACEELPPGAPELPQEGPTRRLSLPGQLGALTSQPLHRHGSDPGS

The nature of assay [10]: qHTS assay for small molecule agonists of the antioxidant response element (ARE) signaling pathway (AID 651741; active means well fitted activation curve with a large enough effect in the signal ratio; the % refers to the signal ratio; further: % of control where 0% means no effect). The conditions noted are these: HepG2 ARE-bla reporter, beta-lactamase FRET ratio, 16 h; series mostly up to 96 µM. The method, boiled down: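 HepG2 ARE-bla reporter cells, 2,000/well; 5 h settle at 37 C/5% CO2; compound pin transfer (23 nL, DMSO); 16 h at 37 C; LiveBLAzer B/G FRET substrate, 2 h RT; fluorescence intensity read.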

Assay [11] in a line: qHTS assay for small molecule activators of the p53 signaling pathway (AID 651743; active means well fitted activation curve with a large enough effect in the signal ratio, not every such curve was filed as active; the % refers to the signal ratio; further: % of control where 0% means no effect). The conditions noted are these: HCT-116 p53RE-bla, beta-lactamase FRET ratio, 16 h; stronger effect = higher value. The method, boiled down: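 Reporter: beta-lactamase driven by p53 response elements, stably integrated in HCT-116 cells. Cells seeded at 4,000/well, 5 h preincubation, compound (DMSO) 16 h at 37 C; B/G FRET substrate 2 h RT; fluorescence intensity read.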

Assay [12] can be described thus: qHTS assay for small molecule antagonists of peroxisome proliferator-activated receptor delta signaling (AID 588535; active means well fitted inhibition curve with a large enough effect in the signal ratio, with a control signal flat, not every such curve was filed as active; the % refers to the signal ratio;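 on max response: cells co-treated with a PPAR-delta agonist as stimulator during compound exposure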). The conditions noted are these: HEK293T PPARd-UAS-bla, beta-lactamase FRET ratio, 18 h; 460 nm channel. In a few lines: (§2)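 Beta-lactamase reporter read-out (405 nm excitation, 460/530 nm emission) after CCF4 loading for 2 hrs at RT. HEK293T PPAR-delta-UAS-bla cells, 2% charcoal/dextran FBS, compounds for 18 hrs at 37 C. Hill fit gave IC50 and efficacy.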

Assay [13] addresses Peroxisome proliferator-activated receptor delta (Homo sapiens) (UniProt Q03181). The assay is described as above. The following applies: HEK293T PPARd-UAS-bla, beta-lactamase FRET ratio, 18 h; series mostly up to 76.7 µM. In a few lines:
as §2

Assay [14] concerns the target Peroxisome proliferator-activated receptor gamma (Homo sapiens) (UniProt P37231). Briefly: qHTS assay for small molecule antagonists of peroxisome proliferator-activated receptor gamma signaling (AID 588537; active means well fitted inhibition curve with a large enough effect in the signal ratio, with a control signal flat, not every such curve was filed as active; the % refers to the signal ratio;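 further: reporter cells co-stimulated with 50 nM rosiglitazone agonist during compound treatment; % of control where 0% means no effect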). The following applies: HEK293 PPARg-UAS-bla, beta-lactamase ratio, antagonist mode; series mostly up to 76.8 µM. The method, boiled down: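 Read-out: CCF4 fluorescence (ex 405, em 460/530 nm) after 2 h at RT. Cells were HEK293 carrying a UAS-bla reporter and treated 16 h at 37 C with compound plus rosiglitazone (50 nM final). Normalized to rosiglitazone and DMSO.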

For assay [15], the target named is Vitamin D3 receptor (Homo sapiens) (UniProt P11473). Briefly: qHTS assay for small molecule antagonists of vitamin D receptor signaling (AID 588541).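 Further: receptor activated by calcitriol during compound treatment; on the % scale 0 is the no-effect control and ±100 the full control effect.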 The following applies: HEK293T VDR-UAS-bla, beta-lactamase ratio, antagonist mode; series mostly up to 76.7 µM. In a few lines:
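VDR-UAS-bla HEK293T cells in 2% charcoal-stripped FBS were stimulated with 1-alpha,25-dihydroxyvitamin D3 (3 nM final) plus compound for 16 h at 37 C. The beta-lactamase CCF4 readout was normalized to 50 nM agonist and DMSO, and Hill fits gave IC50.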

Assay [16] shares this target. Briefly: qHTS assay for small molecule agonists of vitamin D receptor signaling (AID 588543).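 Further: 0% = DMSO basal and 100% = reference agonist control.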 The conditions noted are these: HEK293T VDR-UAS-bla, beta-lactamase ratio, 16 h; series mostly up to 76.8 µM. The method, boiled down:
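Measured: β-lactamase reporter activity (CCF4, 405 nm excitation, 460/530 nm emission) in HEK293T VDR-UAS-bla cells after 16 h compound exposure at 37 °C. Normalization against 50 nM 1α,25-dihydroxyvitamin D3 and DMSO; Hill-fit EC50.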

Assay [17] concerns the target Retinoic acid receptor RXR-alpha (Homo sapiens) (UniProt P19793). Description: qHTS assay for small molecule agonists of retinoid X receptor alpha signaling (AID 588544).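 On activation: 0% = DMSO basal wells and 100% = reference agonist.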 The conditions noted are these: HEK293T RXRa-UAS-bla, beta-lactamase reporter, 18 h; series mostly up to 76.7 µM.
The nature of assay [18]: qHTS assay for small molecule activators of the nuclear factor-kappa B (NF-kB) signaling pathway (AID 651749; active means well fitted activation curve with a large enough effect in the signal ratio; the % refers to the signal ratio; further: % of control where 0% means no effect). The conditions noted are these: NF-kB-bla ME-180 cells, beta-lactamase FRET ratio, 16 h; stronger effect = higher value. The method, boiled down:
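NF-kB-bla ME-180 cells, 2,000/well; 23 nL compound or DMSO pinned; 16 hr, 37C/5% CO2; beta-lactamase FRET read-out.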

Results filed as inconclusive are left out. Calls of active or inactive are those of the source. Unless noted, the call rests on the fitted dose curve.

Sequence of Thyroid hormone receptor beta (Homo sapiens) (P10828 whole entry, looked up): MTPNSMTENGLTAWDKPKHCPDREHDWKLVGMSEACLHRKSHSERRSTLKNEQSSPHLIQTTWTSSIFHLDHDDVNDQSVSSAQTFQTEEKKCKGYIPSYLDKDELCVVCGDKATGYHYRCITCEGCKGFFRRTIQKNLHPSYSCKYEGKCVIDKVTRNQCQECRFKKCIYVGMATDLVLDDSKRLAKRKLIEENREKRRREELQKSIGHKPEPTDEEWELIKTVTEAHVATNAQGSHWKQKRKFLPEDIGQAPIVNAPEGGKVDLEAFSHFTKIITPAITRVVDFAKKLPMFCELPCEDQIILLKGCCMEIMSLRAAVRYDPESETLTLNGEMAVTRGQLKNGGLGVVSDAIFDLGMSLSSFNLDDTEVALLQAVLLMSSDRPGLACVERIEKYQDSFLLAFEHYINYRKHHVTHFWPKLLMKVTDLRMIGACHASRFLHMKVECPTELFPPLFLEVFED
Sequence of Vitamin D3 receptor (Homo sapiens) (P11473 whole entry, looked up): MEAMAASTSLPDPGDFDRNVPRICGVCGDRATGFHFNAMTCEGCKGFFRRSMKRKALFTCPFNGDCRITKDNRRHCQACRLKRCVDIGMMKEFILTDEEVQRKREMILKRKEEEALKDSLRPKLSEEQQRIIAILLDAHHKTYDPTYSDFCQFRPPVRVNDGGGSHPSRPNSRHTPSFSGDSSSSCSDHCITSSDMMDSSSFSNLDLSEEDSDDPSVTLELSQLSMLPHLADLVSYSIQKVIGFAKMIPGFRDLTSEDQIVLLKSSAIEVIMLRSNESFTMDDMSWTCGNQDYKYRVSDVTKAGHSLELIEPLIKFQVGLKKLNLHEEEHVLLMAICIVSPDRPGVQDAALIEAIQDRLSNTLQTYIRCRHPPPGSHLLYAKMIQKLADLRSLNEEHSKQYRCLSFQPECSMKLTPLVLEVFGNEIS
Sequence of Peroxisome proliferator-activated receptor gamma (Homo sapiens) (P37231 whole entry, looked up): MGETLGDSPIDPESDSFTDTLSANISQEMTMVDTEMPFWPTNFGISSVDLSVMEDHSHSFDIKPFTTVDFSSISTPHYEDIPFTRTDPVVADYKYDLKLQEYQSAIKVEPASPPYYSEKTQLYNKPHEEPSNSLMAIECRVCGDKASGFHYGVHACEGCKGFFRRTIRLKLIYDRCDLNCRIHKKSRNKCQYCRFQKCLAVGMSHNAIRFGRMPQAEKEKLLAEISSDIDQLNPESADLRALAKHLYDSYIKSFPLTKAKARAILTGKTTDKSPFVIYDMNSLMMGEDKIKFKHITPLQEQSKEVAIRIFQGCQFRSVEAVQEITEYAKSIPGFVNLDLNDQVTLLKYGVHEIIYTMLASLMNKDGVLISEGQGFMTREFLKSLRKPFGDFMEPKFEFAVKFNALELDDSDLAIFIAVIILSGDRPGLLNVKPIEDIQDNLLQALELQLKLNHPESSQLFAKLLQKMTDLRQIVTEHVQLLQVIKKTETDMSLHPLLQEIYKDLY
Sequence of Peroxisome proliferator-activated receptor delta (Homo sapiens) (Q03181 whole entry, looked up): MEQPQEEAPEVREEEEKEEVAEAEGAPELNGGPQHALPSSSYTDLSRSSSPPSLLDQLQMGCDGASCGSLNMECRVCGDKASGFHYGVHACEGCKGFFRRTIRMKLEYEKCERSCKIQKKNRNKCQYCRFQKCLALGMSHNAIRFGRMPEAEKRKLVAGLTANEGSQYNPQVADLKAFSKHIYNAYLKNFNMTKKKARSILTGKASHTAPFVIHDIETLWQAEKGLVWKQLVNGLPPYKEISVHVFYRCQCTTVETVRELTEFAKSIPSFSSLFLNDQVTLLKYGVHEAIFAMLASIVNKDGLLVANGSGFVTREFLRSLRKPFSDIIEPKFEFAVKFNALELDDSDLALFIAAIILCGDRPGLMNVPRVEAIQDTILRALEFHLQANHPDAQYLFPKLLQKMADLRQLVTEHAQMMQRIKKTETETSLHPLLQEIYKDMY

Take `Cc1cccc(Br)c1`: the activation in assay [1] is -2.46% (inactive); in assay [11] it was -1.99% (inactive). In addition, the result in assay [2], in assay [3] and in assay [5] was inactive. The max response in assay [4] was -0.411%; in assay [6] it was -8.74%; in [7], 17.3% (inactive). Further, the activity change % (negative = inhibition) in [8] was 0.545% (inactive). Besides, the Potency entry in assay [9] and in [10] was “inactive” each time.
Take `O=[N+]([O-])c1c(Cl)cc(Cl)cc1Cl`: the activation in assay [1] was 0.964% (inactive); in assay [11], 1.35% (inactive); in [18], -0.147% (inactive). The max response in assay [12] was 0.0891%; in assay [4], -6.72%; in [6], -2.99%; in [7] it was 8.69% (inactive). Besides, the Potency entry in [13] and in assay [9] was “inactive” each time. Besides, the result in assay [3], in [14], in [15], in [16], in assay [17] and in assay [5] was inactive. Moreover, the activity change % (negative = inhibition) in assay [8] was 3.07% (inactive).
In the case of `Nc1ccc([N+](=O)[O-])c(N)c1`, the figures for the activation in [1], in assay [11] and in [18] were -8.8% (inactive), -5.74% (inactive) and 0.47% (inactive), respectively. Moreover, the outcome in assay [2], in assay [3], in [14], in [15], in assay [16] and in [5] was inactive. Moreover, the max response in assay [4] is -12.6%; in assay [6] it was -1.48%; in [7], -8.62% (inactive). The activity change % (negative = inhibition) in assay [8] was -0.546% (inactive). Moreover, the Potency entry in assay [9] was “inactive”.
Turning to `O=C(O)c1ccc(Cl)cc1Cl`, the activation in assay [1] was -5.78% (inactive); in [11], -4.73% (inactive); in [18], -0.499% (inactive). The outcome in assay [2], in assay [3], in [15], in assay [16], in [17] and in [5] was inactive. Also, the max response in [4] is -11.4%; in assay [6], -6.82%; in assay [7], 2.21% (inactive). The activity change % (negative = inhibition) in assay [8] is -8.73% (inactive).
For `CCOc1ccccc1N`, the activation was -6.27% (inactive) in [1], -1.62% (inactive) in [11] and -1.4% (inactive) in assay [18]. Further, the outcome in assay [2], in assay [3], in assay [15], in assay [16], in [17] and in assay [5] was inactive. In addition, the max response in assay [4] was 0.0722%; in assay [6], -5.65%; in assay [7], 20.5% (inactive). Also, in [8], the activity change % (negative = inhibition) is -11.6% (inactive). The Potency entry in assay [9] and in [10] was “inactive” each time.
As for `C=CCn1c(=O)n(CC=C)c(=O)n(CC=C)c1=O`, the activation is -0.0268% (inactive) in assay [1] and 0.0041% (inactive) in assay [11]. The result in assay [2], in assay [3], in assay [14], in assay [15], in assay [16] and in [17] was inactive. For the same molecule, the result in [5] was inactive. In addition, the max response in [4] was -13.5%; in assay [6], -12.4%; in assay [7], 6.59% (inactive). The activity change % (negative = inhibition) in assay [8] was -0.231% (inactive). The Potency result in [9] was “inactive”.
For `CCCCCCO`, the activation in [1] was -1.01% (inactive); in [11], -2.65% (inactive); in [18] it was -0.278% (inactive). In addition, the outcome in assay [2], in [3], in assay [15], in assay [16] and in assay [17] was inactive. Besides, the max response in [4] was -18.4%; in assay [6], -3.18%. Also, the activity change % (negative = inhibition) in assay [8] was 4.77% (inactive). Moreover, the Potency result in [9] was “inactive”.
